The full data set covers some 7,900 targets. This sample favours those with a hit. About 0.6% of all pairs of compound and target were hits.
How the values were obtained:
Test in all cases: log2 fold change, soluble protein after heating vs DMSO (PISA); higher = thermal stabilisation; K562 cells, 10 uM, 30 min; active = over 0.2 and 3.5 SD of the protein, either way, in both replicates (recomputed)
[1] = compound: CC[C@@H]1C(=O)N(C)c2cnc(Nc3ccc(C(=O)NC4CCN(C)CC4)cc3OC)nc2N1C1CCCC1
Method in brief: (§1)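 K562 cells (2×10^6 cells/mL) were treated with 10 μM compound for 30 min, and aliquots were heated for 3 min over 48°C-58°C. Pooled aliquots were extracted in PBS with 0.5% NP-40 at 4°C, and the supernatant after 21,000xg for 90 min was measured by TMTpro 16plex LC-MS/MS with channel sums equalised. Reported thermal stability, relative to control samples and from duplicates, is a log2 fold change.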

volasertib = compound: CC[C@@H]1C(=O)N(C)c2cnc(Nc3ccc(C(=O)N[C@H]4CC[C@H](N5CCN(CC6CC6)CC5)CC4)cc3OC)nc2N1C(C)C [volasertib]
Method in brief: as §1

[2] = compound: CC[C@H](C)N1C=C(C2=C(C=C(C=C21)C3=CN=C(C=C3)N4CCNCC4)C(=O)NCC5=C(C=C(NC5=O)C)C)C
Method in brief: as §1

epoxomicin = compound: CC[C@H](C)[C@@H](C(=O)N[C@@H]([C@@H](C)O)C(=O)N[C@@H](CC(C)C)C(=O)[C@]1(CO1)C)NC(=O)[C@H]([C@@H](C)CC)N(C)C(=O)C [epoxomicin]
Method in brief: as §1

[3] = compound: CCn1c(C(=O)N(C2CC2)C2CC2)cc2c3c(ncn3C)c(Nc3cc(C)n(C)n3)nc21
Method in brief: as §1

[4] = compound: CCn1cc(-c2ccnc3[nH]c(-c4cccc(CN(C)C)c4)cc23)c(-c2ccc(NC(=O)N(C)C)cc2)n1
Method in brief: as §1

[5] = compound: CN(C)CC(=O)Nc1ccc2[nH]c(=O)c3ccccc3c2c1
Method in brief: as §1

rosiglitazone = compound: CN(CCOC1=CC=C(C=C1)C[C@H]2C(=O)NC(=O)S2)C3=CC=CC=N3 (racemic) [rosiglitazone]
Method in brief: as §1

[6] = compound: CN1C2=C(C3=C1C(=O)N(N=C3)CC4=CC(=CC=C4)N)SC(=C2)S(=O)C
Method in brief: as §1

[7] = compound: CN1CCC(CNc2ccc3ncc(-c4cccc(OC(F)(F)F)c4)n3n2)CC1
Method in brief: as §1

saracatinib = compound: CN1CCN(CCOc2cc(OC3CCOCC3)c3c(Nc4c(Cl)ccc5c4OCO5)ncnc3c2)CC1 [saracatinib]
Method in brief: as §1

sotrastaurin = compound: CN1CCN(c2nc(C3=C(c4c[nH]c5ccccc45)C(=O)NC3=O)c3ccccc3n2)CC1 [sotrastaurin]
Method in brief: as §1

alvocidib = compound: CN1CC[C@H](c2c(O)cc(O)c3c(=O)cc(-c4ccccc4Cl)oc23)[C@H](O)C1 [alvocidib]
Method in brief: as §1

Tubastatin A = compound: CN1CCc2c(c3ccccc3n2Cc2ccc(C(=O)NO)cc2)C1 [Tubastatin A]
Method in brief: as §1

[8] = compound: CNC(=O)C1=CC=CC=C1NC2=NC(=NC=C2Cl)NC3=C(C=C(C=C3)N4CCOCC4)OC
Method in brief: as §1

defactinib = compound: CNC(=O)c1ccc(Nc2ncc(C(F)(F)F)c(NCc3nccnc3N(C)S(C)(=O)=O)n2)cc1 [defactinib]
Method in brief: as §1

rucaparib = compound: CNCc1ccc(-c2[nH]c3cc(F)cc4c3c2CCNC4=O)cc1 [rucaparib]
Method in brief: as §1

[9] = compound: CNc1nc(-c2ccc3c(N)n[nH]c3c2)cc(N2C[C@@H](C(=O)NC3CCCCC3)CC[C@H]2C)n1
Method in brief: as §1

encorafenib = compound: COC(=O)N[C@@H](C)CNc1nccc(-c2cn(C(C)C)nc2-c2cc(Cl)cc(NS(C)(=O)=O)c2F)n1 [encorafenib]
Method in brief: as §1

[10] = compound: COC(=O)[C@H](CCSC)NC(=O)C1=C(C=C(C=C1)NC[C@H](CS)N)C2=CC=CC=C2
Method in brief: as §1

Measured: log2 fold change

PIK3R1 (UniProt P27986)
inactive: [1] -0.04 | volasertib -0.142 | [2] -0.018 | epoxomicin 0.036 | [3] -0.015 | [4] -0.072 | [5] -0.002 | rosiglitazone 0.095 | [6] -0.064 | [7] 0.127 | saracatinib 0.014 | sotrastaurin 0.001 | alvocidib -0.079 | Tubastatin A -0.017 | [8] -0.014 | defactinib -0.06 | rucaparib 0.052 | [9] 0.022 | encorafenib 0.08 | [10] -0.024

PSMC1 (UniProt P62191)
active: epoxomicin -0.342
inactive: [1] 0.038 | volasertib 0.129 | [2] -0.015 | [3] 0.042 | [4] 0.092 | [5] -0.003 | rosiglitazone -0.038 | [6] 0.031 | [7] 0.051 | saracatinib -0.062 | sotrastaurin -0.022 | alvocidib 0.057 | Tubastatin A -0.009 | [8] -0.019 | defactinib 0.083 | rucaparib 0.043 | [9] 0.024 | encorafenib 0.022 | [10] -0.001

PEA15 isoform 2 (UniProt Q15121)
Chain of UniProt Q15121 (Q15121 whole entry, looked up): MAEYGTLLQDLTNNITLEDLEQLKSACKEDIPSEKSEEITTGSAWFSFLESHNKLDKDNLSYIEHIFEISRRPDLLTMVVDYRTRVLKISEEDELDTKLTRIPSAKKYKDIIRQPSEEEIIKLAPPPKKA
inactive: [1] -0.078 | volasertib -0.162 | [2] -0.018 | epoxomicin 0 | [3] 0.083 | [4] 0.022 | [5] 0.004 | rosiglitazone 0.025 | [6] -0.002 | [7] 0.039 | saracatinib 0.05 | sotrastaurin -0.02 | alvocidib -0.061 | Tubastatin A -0.009 | [8] -0.147 | defactinib -0.026 | rucaparib -0.037 | [9] 0.009 | encorafenib 0.035 | [10] 0.034

PURA (UniProt Q00577)
inactive: [1] 0.355 | volasertib 0.418 | [2] -0.087 | epoxomicin -0.197 | [3] 0.036 | [4] 0.26 | [5] -0.095 | rosiglitazone -0.18 | [6] 0.327 | [7] 0.441 | saracatinib 0.061 | sotrastaurin 0.063 | alvocidib 0.321 | Tubastatin A 0.001 | [8] 0.059 | defactinib 0.347 | rucaparib 0.309 | [9] 0.076 | encorafenib 0.086 | [10] 0.04

PSMD2 (UniProt Q13200)
active: epoxomicin -0.365
inactive: [1] 0.049 | volasertib 0.089 | [2] -0.009 | [3] 0.011 | [4] 0.07 | [5] -0.04 | rosiglitazone -0.024 | [6] 0.021 | [7] 0.055 | saracatinib -0.047 | sotrastaurin -0.029 | alvocidib 0.048 | Tubastatin A -0.014 | [8] -0.033 | defactinib 0.061 | rucaparib 0.035 | [9] 0.01 | encorafenib 0.051 | [10] 0.012

PPP2R5C isoform 4 (UniProt Q13362)
Chain of UniProt Q13362 (Q13362 whole entry, looked up): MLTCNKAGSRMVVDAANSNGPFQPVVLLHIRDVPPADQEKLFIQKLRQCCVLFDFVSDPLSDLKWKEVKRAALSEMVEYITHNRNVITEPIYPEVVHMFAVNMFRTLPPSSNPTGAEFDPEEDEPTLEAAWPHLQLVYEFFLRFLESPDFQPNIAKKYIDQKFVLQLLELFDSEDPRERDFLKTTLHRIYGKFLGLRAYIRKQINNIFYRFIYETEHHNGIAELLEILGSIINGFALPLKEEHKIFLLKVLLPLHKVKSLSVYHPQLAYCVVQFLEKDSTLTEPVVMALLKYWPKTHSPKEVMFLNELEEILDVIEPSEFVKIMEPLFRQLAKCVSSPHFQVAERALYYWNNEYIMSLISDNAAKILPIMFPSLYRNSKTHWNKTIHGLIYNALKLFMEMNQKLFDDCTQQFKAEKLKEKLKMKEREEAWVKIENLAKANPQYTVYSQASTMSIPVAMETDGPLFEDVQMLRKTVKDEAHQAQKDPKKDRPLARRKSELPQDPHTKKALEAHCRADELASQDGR
inactive: [1] -0.069 | volasertib -0.127 | [2] 0.042 | epoxomicin 0.19 | [3] 0.018 | [4] -0.099 | [5] -0.048 | rosiglitazone 0.052 | [6] -0.003 | [7] -0.11 | saracatinib -0.04 | sotrastaurin 0.009 | alvocidib -0.063 | Tubastatin A 0.012 | [8] -0.068 | defactinib -0.083 | rucaparib -0.003 | [9] -0.032 | encorafenib 0.06 | [10] -0.025

PRKCA (UniProt P17252)
active: sotrastaurin -0.502
inactive: [1] 0.073 | volasertib -0.179 | [2] 0.025 | epoxomicin -0.018 | [3] -0.029 | [4] 0 | [5] 0.017 | rosiglitazone 0.032 | [6] -0.15 | [7] -0.29 | saracatinib -0.174 | alvocidib -0.017 | Tubastatin A 0.018 | [8] 0.026 | defactinib -0.006 | rucaparib 0.039 | [9] 0.308 | encorafenib -0.038 | [10] 0.005

PARP16 isoform 3 (UniProt Q8N5Y8)
active: [4] -0.252
inactive: [1] 0.103 | volasertib -0.025 | [2] 0.067 | epoxomicin 0.029 | [3] 0.006 | [5] 0.061 | rosiglitazone 0.09 | [6] -0.008 | [7] 0.096 | saracatinib 0.175 | sotrastaurin -0.038 | alvocidib -0.054 | Tubastatin A 0.005 | [8] -0.009 | defactinib 0.046 | rucaparib 0.198 | [9] -0.042 | encorafenib -0.087 | [10] -0.005

PPT1 (UniProt P50897)
Chain of UniProt P50897 (P50897 whole entry, looked up): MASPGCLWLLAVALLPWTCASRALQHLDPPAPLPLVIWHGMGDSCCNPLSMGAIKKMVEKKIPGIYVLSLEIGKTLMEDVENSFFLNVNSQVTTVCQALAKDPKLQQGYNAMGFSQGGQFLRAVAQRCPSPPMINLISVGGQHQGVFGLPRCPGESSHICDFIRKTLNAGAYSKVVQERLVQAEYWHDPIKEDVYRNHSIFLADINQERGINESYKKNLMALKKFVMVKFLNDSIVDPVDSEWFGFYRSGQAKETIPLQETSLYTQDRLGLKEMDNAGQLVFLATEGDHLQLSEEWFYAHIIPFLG
active: [1] -1.41 | volasertib -1.9 | [7] -0.925
inactive: [2] -0.041 | epoxomicin 0.014 | [3] 0.015 | [4] 0.01 | [5] -0.009 | rosiglitazone -0.008 | [6] -0.035 | saracatinib -0.007 | sotrastaurin 0.029 | alvocidib 0.005 | Tubastatin A -0.038 | [8] 0.024 | defactinib 0.024 | rucaparib 0.047 | [9] -0.019 | encorafenib -0.023 | [10] -0.002

PPP1R12A (UniProt O14974)
Chain of UniProt O14974 (O14974 whole entry, looked up): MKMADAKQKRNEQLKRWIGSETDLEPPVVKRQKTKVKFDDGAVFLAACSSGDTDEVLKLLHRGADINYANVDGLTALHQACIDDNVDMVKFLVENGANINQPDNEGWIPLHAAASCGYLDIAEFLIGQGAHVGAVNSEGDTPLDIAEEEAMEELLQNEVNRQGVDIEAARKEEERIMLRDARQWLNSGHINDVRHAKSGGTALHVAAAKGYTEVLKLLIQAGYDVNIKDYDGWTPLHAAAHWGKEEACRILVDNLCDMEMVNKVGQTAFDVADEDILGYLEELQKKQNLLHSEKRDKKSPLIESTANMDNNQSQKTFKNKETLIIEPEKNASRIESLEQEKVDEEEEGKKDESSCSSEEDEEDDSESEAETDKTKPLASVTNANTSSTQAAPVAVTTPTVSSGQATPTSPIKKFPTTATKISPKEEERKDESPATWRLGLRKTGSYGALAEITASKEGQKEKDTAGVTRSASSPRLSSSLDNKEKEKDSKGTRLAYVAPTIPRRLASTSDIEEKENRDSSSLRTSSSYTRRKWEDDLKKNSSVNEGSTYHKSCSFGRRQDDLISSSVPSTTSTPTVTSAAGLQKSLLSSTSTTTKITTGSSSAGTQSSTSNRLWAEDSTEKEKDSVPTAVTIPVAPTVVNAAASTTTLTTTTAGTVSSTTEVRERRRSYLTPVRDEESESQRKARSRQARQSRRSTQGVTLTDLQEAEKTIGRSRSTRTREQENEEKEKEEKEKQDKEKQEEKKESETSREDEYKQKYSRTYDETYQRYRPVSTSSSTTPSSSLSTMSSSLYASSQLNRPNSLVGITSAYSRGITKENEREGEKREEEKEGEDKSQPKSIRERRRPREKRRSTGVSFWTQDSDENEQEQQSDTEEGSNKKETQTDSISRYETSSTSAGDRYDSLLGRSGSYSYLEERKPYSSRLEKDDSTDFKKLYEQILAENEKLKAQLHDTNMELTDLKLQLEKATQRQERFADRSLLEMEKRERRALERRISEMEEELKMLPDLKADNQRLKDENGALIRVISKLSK
inactive: [1] -0.136 | [2] 0.066 | epoxomicin 0.067 | [3] -0.028 | [4] -0.229 | [5] 0 | rosiglitazone 0.059 | [6] -0.016 | saracatinib -0.048 | sotrastaurin -0.054 | alvocidib -0.187 | Tubastatin A 0.01 | [8] -0.052 | defactinib -0.187 | rucaparib -0.012 | [9] -0.197 | encorafenib 0.057 | [10] -0.043
active: volasertib -0.468 | [7] -0.536

PIP4K2C (UniProt Q8TBX8)
Chain of UniProt Q8TBX8 (Q8TBX8 whole entry, looked up): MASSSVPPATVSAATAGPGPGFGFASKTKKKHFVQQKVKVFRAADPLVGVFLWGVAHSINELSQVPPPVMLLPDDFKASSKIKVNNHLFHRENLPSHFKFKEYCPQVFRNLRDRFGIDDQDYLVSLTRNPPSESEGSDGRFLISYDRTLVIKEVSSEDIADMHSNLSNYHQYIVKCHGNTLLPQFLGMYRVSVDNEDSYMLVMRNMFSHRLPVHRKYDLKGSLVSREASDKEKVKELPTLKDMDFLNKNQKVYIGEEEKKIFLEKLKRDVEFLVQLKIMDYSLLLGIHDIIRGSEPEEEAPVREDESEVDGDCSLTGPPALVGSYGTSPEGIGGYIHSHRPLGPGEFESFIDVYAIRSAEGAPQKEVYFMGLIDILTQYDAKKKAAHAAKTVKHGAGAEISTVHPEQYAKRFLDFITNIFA
active: [1] 1.12 | volasertib 1.19
inactive: [2] -0.096 | epoxomicin -0.022 | [3] 0.001 | [4] 0.05 | [5] -0.016 | rosiglitazone 0.046 | [6] 0.699 | [7] 0.384 | saracatinib -0.049 | sotrastaurin -0.035 | alvocidib 0.54 | Tubastatin A 0.133 | [8] 0.371 | defactinib 0.527 | rucaparib 0.011 | [9] -0.042 | encorafenib 0.051 | [10] -0.113

POM121 (UniProt Q96HA1)
Chain of UniProt Q96HA1 (Q96HA1 whole entry, looked up): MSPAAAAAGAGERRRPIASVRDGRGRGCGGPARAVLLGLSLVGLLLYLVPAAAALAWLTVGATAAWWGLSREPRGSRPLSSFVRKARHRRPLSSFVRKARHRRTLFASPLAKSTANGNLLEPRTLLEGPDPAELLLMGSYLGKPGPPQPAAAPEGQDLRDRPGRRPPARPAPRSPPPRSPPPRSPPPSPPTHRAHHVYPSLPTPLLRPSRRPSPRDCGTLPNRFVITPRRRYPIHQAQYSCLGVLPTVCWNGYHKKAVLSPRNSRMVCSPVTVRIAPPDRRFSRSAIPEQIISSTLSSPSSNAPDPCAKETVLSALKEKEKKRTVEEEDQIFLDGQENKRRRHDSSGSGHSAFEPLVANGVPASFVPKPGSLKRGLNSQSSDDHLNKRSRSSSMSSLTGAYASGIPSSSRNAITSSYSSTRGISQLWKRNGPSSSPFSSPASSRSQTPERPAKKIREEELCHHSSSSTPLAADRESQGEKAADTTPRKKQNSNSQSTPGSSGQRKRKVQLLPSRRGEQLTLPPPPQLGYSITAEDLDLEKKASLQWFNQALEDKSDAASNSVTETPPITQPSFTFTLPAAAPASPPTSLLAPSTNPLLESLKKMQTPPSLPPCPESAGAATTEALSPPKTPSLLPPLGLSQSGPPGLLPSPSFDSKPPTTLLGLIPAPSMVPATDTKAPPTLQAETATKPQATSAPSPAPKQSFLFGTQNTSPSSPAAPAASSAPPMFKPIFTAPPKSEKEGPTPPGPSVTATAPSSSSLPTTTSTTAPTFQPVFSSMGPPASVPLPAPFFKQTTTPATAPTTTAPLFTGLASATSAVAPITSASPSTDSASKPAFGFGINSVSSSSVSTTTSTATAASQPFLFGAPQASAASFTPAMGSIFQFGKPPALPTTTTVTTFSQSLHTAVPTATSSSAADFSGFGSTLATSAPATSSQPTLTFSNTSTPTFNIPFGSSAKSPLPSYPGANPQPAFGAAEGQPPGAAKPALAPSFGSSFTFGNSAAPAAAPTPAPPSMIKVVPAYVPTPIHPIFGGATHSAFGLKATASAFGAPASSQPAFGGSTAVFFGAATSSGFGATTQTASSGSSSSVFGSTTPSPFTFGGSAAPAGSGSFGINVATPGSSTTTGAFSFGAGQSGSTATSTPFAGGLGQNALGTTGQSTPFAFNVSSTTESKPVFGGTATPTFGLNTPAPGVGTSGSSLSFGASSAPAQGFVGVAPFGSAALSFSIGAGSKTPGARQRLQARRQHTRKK
inactive: [1] -0.017 | volasertib -0.027 | [2] 0.056 | epoxomicin -0.062 | [3] -0.037 | [4] 0.03 | [5] -0.071 | rosiglitazone 0.001 | [6] 0.137 | [7] -0.149 | saracatinib -0.043 | sotrastaurin -0.024 | alvocidib 0.023 | Tubastatin A 0.083 | [8] 0.126 | defactinib 0.045 | rucaparib 0.069 | [9] 0 | encorafenib 0.075 | [10] -0.002

PTP4A1 (UniProt Q93096)
active: alvocidib -0.34 | defactinib -0.447
inactive: [1] 0.025 | volasertib 0.019 | [2] 0.036 | epoxomicin 0.065 | [3] 0.029 | [4] -0.055 | [5] -0.044 | rosiglitazone -0.011 | [6] -0.043 | [7] 0.022 | saracatinib -0.058 | sotrastaurin 0.061 | Tubastatin A 0.036 | [8] 0.02 | rucaparib -0.038 | [9] 0.04 | encorafenib -0.027 | [10] 0.029

PDLIM7 (UniProt Q9NR12)
active: volasertib -0.24
inactive: [1] -0.084 | [2] 0.012 | epoxomicin 0.013 | [3] -0.053 | [4] -0.064 | [5] 0.039 | rosiglitazone 0.039 | [6] 0.023 | [7] -0.021 | saracatinib 0.002 | sotrastaurin 0.016 | alvocidib -0.032 | Tubastatin A -0.022 | [8] -0.014 | defactinib -0.083 | rucaparib 0.002 | [9] -0.013 | encorafenib 0.021 | [10] -0.021

PPIL2 (UniProt Q13356)
Chain of UniProt Q13356 (Q13356 whole entry, looked up): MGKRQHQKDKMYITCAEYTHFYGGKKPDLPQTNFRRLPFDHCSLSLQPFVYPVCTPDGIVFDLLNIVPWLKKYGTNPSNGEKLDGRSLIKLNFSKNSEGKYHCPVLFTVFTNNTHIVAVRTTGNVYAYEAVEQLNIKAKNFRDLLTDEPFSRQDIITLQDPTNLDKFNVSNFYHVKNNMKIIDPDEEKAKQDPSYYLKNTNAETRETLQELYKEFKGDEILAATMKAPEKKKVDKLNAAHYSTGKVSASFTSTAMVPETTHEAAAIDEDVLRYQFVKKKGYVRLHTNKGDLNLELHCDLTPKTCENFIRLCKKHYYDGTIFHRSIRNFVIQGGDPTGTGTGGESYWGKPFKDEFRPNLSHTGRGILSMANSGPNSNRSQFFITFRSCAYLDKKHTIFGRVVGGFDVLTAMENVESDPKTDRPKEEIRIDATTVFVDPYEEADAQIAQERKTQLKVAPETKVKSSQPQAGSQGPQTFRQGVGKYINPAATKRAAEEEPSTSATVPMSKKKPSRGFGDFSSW
active: volasertib -0.599
inactive: [1] -0.196 | [2] 0.159 | epoxomicin 0.142 | [3] -0.098 | [4] -0.031 | [5] 0.08 | rosiglitazone 0.043 | [6] -0.019 | [7] -0.022 | saracatinib -0.02 | sotrastaurin -0.096 | alvocidib -0.093 | Tubastatin A 0.069 | [8] -0.023 | defactinib -0.194 | rucaparib 0.073 | [9] 0.067 | encorafenib 0.047 | [10] -0.065

PHF5A (UniProt Q7RTV0)
Chain of UniProt Q7RTV0 (Q7RTV0 whole entry, looked up): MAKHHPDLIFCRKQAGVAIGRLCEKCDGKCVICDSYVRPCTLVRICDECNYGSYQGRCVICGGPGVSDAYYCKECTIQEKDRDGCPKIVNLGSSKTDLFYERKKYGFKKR
inactive: [1] 0.013 | volasertib 0.065 | [2] -0.061 | epoxomicin 0.051 | [3] 0.014 | [4] 0.087 | [5] -0.063 | rosiglitazone -0.062 | [6] -0.017 | [7] 0.017 | saracatinib 0.069 | sotrastaurin 0.047 | alvocidib 0.045 | Tubastatin A -0.027 | [8] 0.05 | defactinib 0.141 | rucaparib 0.04 | [9] -0.086 | encorafenib -0.017 | [10] 0.023

Reference: the supplement of paper PMC10849652
